# Measurements published in PubChem BioAssay (Tox21).
# Results filed as inconclusive are left out. Activity calls are given as the source filed them. Calls follow the shape of the dose curve; as a rule, active = well fitted curve in the direction sought with a large enough effect in the repeat runs; inconclusive = weak or mixed curves; inactive = no such curve, though single readings can be large; an effect the other way counts as inactive or inconclusive.
# Target: Nuclear receptor subfamily 1 group I member 2 (Homo sapiens) (UniProt O75469)
# Assay: Human pregnane X receptor (PXR) small molecule agonists, qHTS assay (AID 1346982); also: nearly all actives have a fitted effect of over 35% in size; also: potency is read from the fitted curve at half-maximal effect
# Conditions: PXR-Luc HepG2, CYP3A4 luciferase reporter, 24 h; series mostly up to 92.4 µM; activation: at the top concentration
# Outline: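 Cells: HepG2 stably carrying PXR-Luc. Medium held 5% charcoal-stripped FBS. Compounds in DMSO added after 5 hr plating, incubated 24 hr, then luminescence quantified with ONE-Glo.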
# % is scaled to controls: 0 for no effect and ±100 for the full control effect.
# Sequence of Nuclear receptor subfamily 1 group I member 2 (Homo sapiens) (O75469 whole entry, looked up): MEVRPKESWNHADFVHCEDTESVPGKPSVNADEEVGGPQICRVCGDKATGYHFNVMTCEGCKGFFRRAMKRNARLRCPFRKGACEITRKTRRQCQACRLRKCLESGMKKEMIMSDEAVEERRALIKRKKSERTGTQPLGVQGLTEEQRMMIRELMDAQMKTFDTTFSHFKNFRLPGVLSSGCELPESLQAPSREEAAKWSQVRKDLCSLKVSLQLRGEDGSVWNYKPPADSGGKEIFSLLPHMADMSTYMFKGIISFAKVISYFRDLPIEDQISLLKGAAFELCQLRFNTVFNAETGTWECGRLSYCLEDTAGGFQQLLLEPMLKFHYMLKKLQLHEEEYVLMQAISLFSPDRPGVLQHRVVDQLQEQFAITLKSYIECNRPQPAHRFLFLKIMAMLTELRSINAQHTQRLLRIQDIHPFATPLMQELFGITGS
Structure (SMILES),Potency,activation
CC(C)c1nc(CN(C)C(=O)N[C@H](C(=O)N[C@@H](Cc2ccccc2)C[C@H](O)[C@H](Cc2ccccc2)NC(=O)OCc2cncs2)C(C)C)cs1,5.96 µM (active),–
C=C(C)CCCC(C)CCO (stereo not given),54.5 µM (active),–
O=C=Nc1ccc(Cl)c(Cl)c1,26.9 µM (active),–
CC(=O)NC1(c2cccc(F)c2)CCN(CC[C@@]2(c3ccc(Cl)c(Cl)c3)CN(c3ccccc3)C(=O)CO2)CC1,19.4 µM (active),–
CC(=O)Nc1ccc(C)cc1C,–,13.1% (inactive)
CC(CCC(=O)O)C(=O)O (stereo not given),–,-4.15% (inactive)
Cc1cccc(O)c1N,–,16.4% (inactive)
CCOC(=O)[C@H](CCc1ccccc1)N[C@@H](C)C(=O)N(CC(=O)O)C1Cc2ccccc2C1,11.9 µM (active),–
CC1=C(CC=O)C(C)(C)CCC1,24.3 µM (active),–
N#CCc1ccc(Cl)cc1Cl,–,-8.71% (inactive)
C=C(C)[C@@H]1CCC2=CCC[C@@H](C)[C@]2(C)C1,38.6 µM (active),–
C=CCc1ccccc1OCC(O)CNC(C)C (stereo not given),–,14.2% [at 42.5 µM] (inactive)
CCOC(=O)c1ccc(I)cc1,–,4.52% (inactive)
CC(C)=CCC/C(C)=C/CC/C(C)=C/CCC(=O)OC/C=C(\C)CCC=C(C)C,–,-15.7% [at 42.5 µM] (inactive)
O=C(OC(=O)c1ccccc1)c1ccccc1,–,-0.359% (inactive)
CCCCCC[C@@H](O)C/C=C\CCCCCCCC(=O)O,–,-5.74% (inactive)
C[C@@H]1CN(CCCn2c3ccccc3c3ccccc32)C[C@H](C)N1,–,-36.7% [at 42.5 µM] (inactive)
C/C=C(/C(=C/C)c1ccc(O)cc1)c1ccc(O)cc1,–,-0.393% [at 42.5 µM] (inactive)
C=C(C)C(=O)OCCOCCOC(=O)C(=C)C,–,5.54% (inactive)
CCCCOc1ccc(OCCCN2CCOCC2)cc1,21.1 µM (active),–
CS(=O)(=O)c1ccc(-c2cn3ccccc3n2)cc1,2.66 µM (active),–
N#CCCN(CCO)CCO,–,-3% (inactive)
Cc1cccc(N(C)C(=S)Oc2ccc3c(c2)CCC3)c1,10.6 µM (active),–
C=C(C)C(=O)OCCCCCCCCCCCCC,–,20.4% (inactive)
C[C@]1(Cn2ccnn2)[C@H](C(=O)O)N2C(=O)C[C@H]2S1(=O)=O,–,-12.1% [at 42.5 µM] (inactive)
CCOc1ccccc1O[C@H](c1ccccc1)[C@H]1CNCCO1,–,4.02% [at 42.5 µM] (inactive)
Cc1ccc(CO)cc1,–,0.876% (inactive)
OC[C@H]1O[C@@H](n2cnc3c(=S)nc[nH]c32)[C@H](O)[C@@H]1O,11.9 µM (active),–

# Target: Nuclear receptor subfamily 1 group I member 2 (Rattus norvegicus) (UniProt Q9R1A7)
# Assay: Rat pregnane X receptor (rPXR) activation by small molecules, qHTS assay (AID 1346983); also: nearly all actives have a fitted effect of over 20% in size
# Conditions: rPXR luciferase reporter cells, One-Glo luminescence, 24 h; max activation: active compounds read high
# Outline: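 Cell-based rPXR activation assay: rPXR cells, 2,000 per well, rested 5hr at 37 C, then exposed to compounds in DMSO for 24 hr at 37 C. Luciferase activity read by One-Glo luminescence after 30 min at room temperature.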
# Sequence of Nuclear receptor subfamily 1 group I member 2 (Rattus norvegicus) (Q9R1A7 whole entry, looked up): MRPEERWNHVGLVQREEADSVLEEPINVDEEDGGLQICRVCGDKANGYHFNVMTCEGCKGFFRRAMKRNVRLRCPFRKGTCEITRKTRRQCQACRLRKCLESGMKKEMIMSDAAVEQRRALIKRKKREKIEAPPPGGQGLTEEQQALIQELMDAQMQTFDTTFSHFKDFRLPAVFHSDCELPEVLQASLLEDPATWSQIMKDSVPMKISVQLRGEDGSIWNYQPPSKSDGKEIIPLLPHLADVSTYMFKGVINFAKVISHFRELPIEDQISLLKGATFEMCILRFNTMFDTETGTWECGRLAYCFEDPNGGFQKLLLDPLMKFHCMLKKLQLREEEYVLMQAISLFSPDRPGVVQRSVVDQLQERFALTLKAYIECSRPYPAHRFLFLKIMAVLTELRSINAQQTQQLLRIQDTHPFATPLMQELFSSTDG
row,Structure (SMILES),max activation
1,Oc1ccc(Cl)c2cccnc12,-0.0207% (inactive)
2,C[C@H]1c2cccc(O)c2C(O)=C2C(=O)[C@]3(O)C(O)=C(C(N)=O)C(=O)[C@@H](N(C)C)[C@@H]3[C@@H](O)[C@@H]21,-4.08% (inactive)
3,C[C@@H]1CN(CCCn2c3ccccc3c3ccccc32)C[C@H](C)N1,-9.24% (inactive)
4,C/C=C(/C(=C/C)c1ccc(O)cc1)c1ccc(O)cc1,0.107% (inactive)
5,CCCCOc1ccc(OCCCN2CCOCC2)cc1,-1.82% (inactive)
6,C[C@]1(Cn2ccnn2)[C@H](C(=O)O)N2C(=O)C[C@H]2S1(=O)=O,-2% (inactive)
7,CCOc1ccccc1O[C@H](c1ccccc1)[C@H]1CNCCO1,-0.272% (inactive)
8,OC[C@H]1O[C@@H](n2cnc3c(=S)nc[nH]c32)[C@H](O)[C@@H]1O,-1.15% (inactive)
9,CC(=O)N/N=C/c1ccc([N+](=O)[O-])o1,-3.83% (inactive)

# Target: Nuclear receptor subfamily 1 group I member 2 (Homo sapiens) (UniProt O75469)
# Assay: CYP3A4 induction through human pregnane X receptor (PXR) by small molecules, qHTS assay (AID 1346984); also: nearly all actives have a fitted effect of over 40% in size; also: potency is read from the fitted curve at half-maximal effect
# Conditions: DPX-2 HepG2 PXR, CYP3A4-luciferin luminescence, 24 h; series mostly up to 46.1 µM; activation: at the top concentration
# Outline: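 Quantitative HTS in DPX-2 cells, i.e. HepG2 transfected with PXR response element and CYP3A4-promoter luciferase. Compounds in DMSO incubated 24hr at 37C; then P450-Glo CYP3A4 substrate, 3uM final, 3hr; One-Glo luminescence.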
Structure (SMILES),Potency,activation
Oc1ccc(Cl)c2cccnc12,2.51 µM (active),–
C[C@H]1c2cccc(O)c2C(O)=C2C(=O)[C@]3(O)C(O)=C(C(N)=O)C(=O)[C@@H](N(C)C)[C@@H]3[C@@H](O)[C@@H]21,–,1.41% (inactive)
C/C=C(/C(=C/C)c1ccc(O)cc1)c1ccc(O)cc1,–,-6.08% [at 20.6 µM] (inactive)
CCCCOc1ccc(OCCCN2CCOCC2)cc1,–,26.5% [at 20.6 µM] (inactive)
C[C@]1(Cn2ccnn2)[C@H](C(=O)O)N2C(=O)C[C@H]2S1(=O)=O,–,-3.2% (inactive)
CCOc1ccccc1O[C@H](c1ccccc1)[C@H]1CNCCO1,–,18.9% (inactive)
OC[C@H]1O[C@@H](n2cnc3c(=S)nc[nH]c32)[C@H](O)[C@@H]1O,–,6.6% (inactive)
CC(=O)N/N=C/c1ccc([N+](=O)[O-])o1,–,3.7% (inactive)

# Target: Nuclear receptor subfamily 1 group I member 2 (Homo sapiens) (UniProt O75469)
# Assay: Human pregnane X receptor (PXR) activation by small molecules, qHTS assay (AID 1346985); also: nearly all actives have a fitted effect of over 40% in size; also: potency is read from the fitted curve at half-maximal effect
# Conditions: DPX-2 HepG2 CYP3A4-luciferase, 24 h; series mostly up to 38.3 µM; activation: at the top concentration
# Outline: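 DPX-2 cells (HepG2 co-transfected with a PXR response element and a CYP3A4-promoter luciferase construct) were seeded at 2,000 per well, rested 5 hr at 37C, then exposed to DMSO-dissolved compounds for 24 hr. Activation was read as luciferase luminescence.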
Structure (SMILES),activation,Potency
Oc1ccc(Cl)c2cccnc12,2.6% (inactive),–
C[C@H]1c2cccc(O)c2C(O)=C2C(=O)[C@]3(O)C(O)=C(C(N)=O)C(=O)[C@@H](N(C)C)[C@@H]3[C@@H](O)[C@@H]21,2.2% (inactive),–
C/C=C(/C(=C/C)c1ccc(O)cc1)c1ccc(O)cc1,6.65% [at 17.1 µM] (inactive),–
CCCCOc1ccc(OCCCN2CCOCC2)cc1,9.52% [at 17.1 µM] (inactive),–
C[C@]1(Cn2ccnn2)[C@H](C(=O)O)N2C(=O)C[C@H]2S1(=O)=O,3.02% (inactive),–
CCOc1ccccc1O[C@H](c1ccccc1)[C@H]1CNCCO1,–,22.4 µM (active)
OC[C@H]1O[C@@H](n2cnc3c(=S)nc[nH]c32)[C@H](O)[C@@H]1O,24.3% (inactive),–
CC(=O)N/N=C/c1ccc([N+](=O)[O-])o1,-7.78% (inactive),–

# Target: Cytochrome P450 2D6 (Homo sapiens) (UniProt P10635)
# Assay: Cytochrome P450 Family 2 Subfamily D Member 6 (CYP2D6) small molecule antagonists: luciferase reporter qHTS assay (AID 1671196); also: nearly all actives have a fitted effect of over 50% in size; also: potency is read from the fitted curve at half-maximal effect
# Conditions: P450-Glo CYP2D6 enzyme assay, luciferin luminescence, 1 h; series mostly up to 115 µM; activity change, negative = inhibition: at the top concentration
# Outline: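 Enzyme and proluciferin substrate were first combined with test chemical for 10 min at room temperature. Adding NADPH regeneration solution started a 1 h reaction, stopped with luciferin detection reagent and read by luminescence 20 min later.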
# Sequence of Cytochrome P450 2D6 (Homo sapiens) (P10635 whole entry, looked up): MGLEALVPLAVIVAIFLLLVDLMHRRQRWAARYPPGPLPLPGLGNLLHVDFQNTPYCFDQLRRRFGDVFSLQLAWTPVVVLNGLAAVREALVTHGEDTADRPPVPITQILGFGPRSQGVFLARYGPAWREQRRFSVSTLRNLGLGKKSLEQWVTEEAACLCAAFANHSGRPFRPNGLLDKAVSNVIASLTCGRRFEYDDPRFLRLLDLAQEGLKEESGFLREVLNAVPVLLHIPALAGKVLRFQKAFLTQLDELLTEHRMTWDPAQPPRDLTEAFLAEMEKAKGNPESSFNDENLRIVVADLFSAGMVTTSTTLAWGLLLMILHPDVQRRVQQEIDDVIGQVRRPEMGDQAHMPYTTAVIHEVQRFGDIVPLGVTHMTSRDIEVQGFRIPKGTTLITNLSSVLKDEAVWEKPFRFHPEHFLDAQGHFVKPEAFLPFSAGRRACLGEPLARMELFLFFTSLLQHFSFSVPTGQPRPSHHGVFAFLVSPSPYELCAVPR
Structure (SMILES),Potency,"activity change, negative = inhibition"
CC(C)COCC(CN(Cc1ccccc1)c1ccccc1)N1CCCC1 (stereo not given),0.0692 µM (active),–
Oc1ccc(Cl)c2cccnc12,–,-6.98% [at 53 µM] (inactive)
C[C@H]1c2cccc(O)c2C(O)=C2C(=O)[C@]3(O)C(O)=C(C(N)=O)C(=O)[C@@H](N(C)C)[C@@H]3[C@@H](O)[C@@H]21,–,-6.19% [at 53 µM] (inactive)
C=C(C)CCCC(C)CCO (stereo not given),–,-20.3% (inactive)
O=C=Nc1ccc(Cl)c(Cl)c1,–,-20% (inactive)
CC(=O)NC1(c2cccc(F)c2)CCN(CC[C@@]2(c3ccc(Cl)c(Cl)c3)CN(c3ccccc3)C(=O)CO2)CC1,28.3 µM (active),–
CC(=O)Nc1ccc(C)cc1C,–,-0.0953% (inactive)
CC(CCC(=O)O)C(=O)O (stereo not given),63.4 µM (active),–
Cc1cccc(O)c1N,45.3 µM (active),–
N#CCc1ccc(Cl)cc1Cl,–,-25.4% (inactive)
CCOC(=O)c1ccc(I)cc1,–,-9.72% (inactive)
CC(C)=CCC/C(C)=C/CC/C(C)=C/CCC(=O)OC/C=C(\C)CCC=C(C)C,–,2.68% [at 53 µM] (inactive)
O=C(OC(=O)c1ccccc1)c1ccccc1,–,-12% (inactive)
CCCCCC[C@@H](O)C/C=C\CCCCCCCC(=O)O,–,-6.92% (inactive)
C[C@@H]1CN(CCCn2c3ccccc3c3ccccc32)C[C@H](C)N1,0.389 µM (active),–
C/C=C(/C(=C/C)c1ccc(O)cc1)c1ccc(O)cc1,–,-7.16% [at 53 µM] (inactive)
CCCCOc1ccc(OCCCN2CCOCC2)cc1,27.5 µM (active),–
N#CCCN(CCO)CCO,–,0.2% (inactive)
Cc1cccc(N(C)C(=S)Oc2ccc3c(c2)CCC3)c1,–,-16% [at 53 µM] (inactive)
C=C(C)C(=O)OCCCCCCCCCCCCC,–,0.922% (inactive)
C[C@]1(Cn2ccnn2)[C@H](C(=O)O)N2C(=O)C[C@H]2S1(=O)=O,–,-85.9% [at 53 µM] (inactive)
CC(=O)N/N=C/c1ccc([N+](=O)[O-])o1,–,-20.4% [at 53 µM] (inactive)
